Measurements from PubChem BioAssay (NCI).
The panel holds about 79,000 compounds, 15% with a hit somewhere; the sample as a whole holds those more often. A number with no mark means an inactive call. Activity calls are given as the source filed them. No stated cut-off is given here; in the data, active means growth inhibition above about 70%; inactive means the rest.

How the values were obtained:
[1] = NCI Yeast Anticancer Drug Screen. Data for the rad50 strain (AID 155);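 further: 0% = growth of vehicle-only cultures of the same strain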; settings: S. cerevisiae rad50 strain growth inhibition; at 50.0 µM; hits give high values
Summary of the method: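 Relative growth inhibition (compound vs vehicle) was measured in yeast with a defined repair-gene alteration.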

[2] = NCI Yeast Anticancer Drug Screen. Data for the mec2-1 strain (AID 157); settings: S. cerevisiae mec2-1 strain, at 50.0 µM, hits give high values
Summary of the method: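 Mutant yeast (mec2-1) grown with compound; growth inhibition relative to vehicle control reported.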

[3] = NCI Yeast Anticancer Drug Screen. Data for the sgs1 mgt1 strain (AID 161);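 further: 0% = growth of cultures given vehicle only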; settings: S. cerevisiae sgs1 mgt1 strain, at 50.0 µM, hits give high values
Summary of the method: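 This yeast growth screen uses a strain with defined DNA-repair lesions; compound-treated growth is compared with vehicle-treated growth.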

[4] = NCI Yeast Anticancer Drug Screen. Data for the cln2 rad14 strain (AID 165);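 further: 0% = growth equal to vehicle treated cultures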; settings: S. cerevisiae cln2 rad14 strain, at 50.0 µM, hits give high values
Summary of the method: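 Readout is yeast growth inhibition versus vehicle-treated controls, using a strain with cln2 and rad14 alterations exposed to compound.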

[5] = NCI Yeast Anticancer Drug Screen. Data for the bub3 strain (AID 167); settings: S. cerevisiae bub3 mutant strain, at 50.0 µM, hits give high values
Summary of the method: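 Screening used yeast with an engineered genetic alteration affecting cell cycle control. Compound-exposed cultures were compared with vehicle cultures, and reduced growth was taken as inhibition.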

[6] = NCI Yeast Anticancer Drug Screen. Data for the mlh1 rad18 strain (AID 175); settings: S. cerevisiae mlh1 rad18 strain growth inhibition; at 50.0 µM; hits give high values
Summary of the method: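 Genetically defined yeast (DNA repair-deficient) exposed to compounds; growth inhibition determined relative to vehicle.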

SMILES	growth inhibition [1]	growth inhibition [2]	growth inhibition [3]	growth inhibition [4]	growth inhibition [5]	growth inhibition [6]
COc1ccc(C(C#N)Cc2ccccc2)c([N+](=O)[O-])c1 (stereo unspecified)	17.6%	-5.75%	4.8%	-34.2%	0.45%	16.4%
CNC(=O)OCc1nc(SC)n(Cc2ccccc2)c1COC(=O)NC	15.3%	5.9%	11.2%	-1.1%	-1.55%	18.5%
NC(=O)c1cc[cH-]c1.[Fe+2].c1cc[cH-]c1	-10.1%	9%	-4.75%	-2.05%	5.35%	12.9%
CC(c1ccc([N+](=O)[O-])cc1)n1cnc2c(N(CCO)CCO)ncnc21 (stereo unspecified)	6.3%	-1.15%	-13.7%	-3.7%	-12.2%	-0.5%
CCCC(=O)N[C@H]1C[C@H]2CC[C@@]1(C)C2(C)C	-31.6%	-27.4%	-15.1%	11.2%	10.3%	-1.75%
Cc1cc2c(cc1C)[n+](=O)c(C(=O)/C=C/c1ccc3c(c1)OCO3)c(C)n2[O-]	5.85%	13.4%	10.1%	28.8%	1.35%	0.15%
CC(CCl)NS(=O)(=O)c1ccccc1 (stereo unspecified)	2.1%	2.85%	-2.85%	0.85%	-7.5%	-8.05%
O=C(O)CCCCCCCCC(=O)c1cc(O)ccc1O	-5.3%	42.1%	35.7%	-7.25%	20.4%	7.9%
CCCC(=O)OCc1ccc(Cl)cc1	24.6%	12.8%	6.9%	5.15%	6.55%	3.35%
O=C(c1ccccc1)C(C(c1ccc(Cl)cc1)N1CCOCC1)N1CCOCC1 (stereo unspecified)	5.15%	2.75%	16.8%	19.9%	10.7%	7.65%
Cc1ccc(SCC(CF)OC(C)n2cnc3c(=O)[nH]c(N)nc32)cc1 (stereo unspecified)	9.8%	6.1%	-27.4%	23.4%	7.55%	-46.5%
Cc1nc2c3c4c(sc3nc(C)n2n1)CCCC4	1%	10.3%	22.2%	80.4% (active)	7.3%	12%
NC(=O)O/N=C/c1ccccn1	-12.1%	2.75%	-17.4%	-10%	-2.65%	-6.95%
CC(C)(C)c1ccc(O)c(C(=O)O)c1	3.55%	-0.95%	-5.8%	-4%	-35.1%	-23.2%
Cc1cc([N+](=O)[O-])ccc1NS(=O)(=O)c1ccccc1	24.9%	39.5%	42.9%	15.5%	18.1%	36.6%
N#Cc1cccc(N(C(=O)c2ccccc2)c2ccccc2)n1	4.35%	7.9%	-4.5%	0.1%	41%	24.9%
Cc1cccc(NC(=O)C(C)C)c1	24.3%	19.4%	11.8%	-2.35%	-43.9%	-33%
COc1cc2c(cc1OC)C1c3ccccc3CCCN1CC2 (stereo unspecified)	-40.4%	-4.5%	-57.5%	0.55%	-23.6%	-27%
CC(NC(=O)OCc1ccccc1)NC(=O)C(CC(=O)OC(C)(C)C)NC(=O)OC(C)(C)C (stereo unspecified)	-26.6%	-40.5%	-24.9%	-7.3%	-30.8%	-29.3%
CCCNC(=O)c1ccc(Cl)cc1Cl	29.8%	7.85%	18.4%	-12.2%	-12.5%	27.1%
CC(=O)CC(=O)C(F)(F)F	14%	-3.35%	-20.5%	9.8%	7.3%	4.75%

SMILES	growth inhibition [1]	growth inhibition [2]	growth inhibition [3]	growth inhibition [4]	growth inhibition [5]	growth inhibition [6]
CN(C)c1ccc(/C=N/NC(=O)c2ccccc2NC(=O)c2ccccc2)cc1	-1.65%	-20.3%	-11.6%	-19.8%	14.9%	3.4%
Cc1ccc(S(=O)(=O)N/N=C2\CCC3CC3CC\C2=N/NS(=O)(=O)c2ccc(C)cc2)cc1 (stereo unspecified)	-0.85%	-4.4%	0.6%	-9.1%	-2.7%	-5.75%
O=c1ccc2cc3c(cc2[nH]1)OCO3	2.5%	-1.25%	-4.2%	-39.5%	-9.2%	7.05%
O=S(Nc1ccc(Cl)cc1)c1ccccc1 (stereo unspecified)	10%	10.9%	31.1%	4.1%	18.1%	2.3%
O=C(Nc1ccccc1)c1ccc(I)cc1	7.05%	-31.7%	8.3%	-7.35%	3.95%	-25.3%
Cc1cccc(C)c1NC(=S)/N=C/C1=C(O)c2ccccc2C1=O	-36.8%	-17.2%	-10.2%	13.8%	-7.5%	23.6%
CCCCC/C(=N\Nc1ccc([N+](=O)[O-])cc1[N+](=O)[O-])c1ccc(-c2ccccc2)cc1	13.9%	6.05%	-6.9%	19.1%	-5.95%	0.6%
CCOC(=O)C(=O)C1CCCC(C)C1=O (stereo unspecified)	16%	11.8%	-16.6%	-43.1%	10.8%	1.05%
Cc1ccc(N=Nc2c(O)n(C)c(=O)n(C)c2=O)cc1C	-8.3%	-5.7%	-17.2%	3.95%	-18.6%	-12.8%
CC[N+]1(C)CC2CCC1C2 (stereo unspecified)	4.55%	17.1%	14.5%	-39.9%	5.85%	-11.8%
O=C(O)/C=C/c1ccccc1Br	20.8%	3.5%	12.7%	8.3%	-8.7%	-17.4%
COc1cccc(NC(=O)/C(CS(=O)(=O)CCC(C(C)=O)C(C)=O)=N\NC(C)(C)C)c1	11.7%	0.7%	-20.8%	-21.9%	1.3%	7.1%
CC1=C(\C=C/C(C)=C/C=C/C(C)=C/C=N/NC(=O)c2cccnc2)C(C)(C)CCC1	2.4%	-7.4%	33.5%	41.6%	30%	27.6%
COc1ccc(C(=O)CC(=O)C2CCCCC2=O)cc1 (stereo unspecified)	-12.5%	-12.3%	-3.4%	-19.8%	19.3%	-9.05%
O=C(c1ccc(Cl)cc1)N(C(=S)N1CCN(c2ccccc2)CC1)c1ccccc1	-11.5%	-25.9%	-12.1%	-6.3%	-13.8%	-15.1%
CC(=O)[CH-]C(=O)c1ccccc1.CC(=O)[CH-]C(=O)c1ccccc1.CC(C)CCCC(C)[C@H]1CCC2[C@@H]3CC=C4C[C@@H]([O-])CC[C@]4(C)C3CC[C@@]21C.CC[O-].[Ti+4] (stereo partly specified)	11.2%	0.05%	10.2%	-33.9%	23.2%	3.85%
CC1(C)CC(O)=CC(=O)N1	15.9%	-5.75%	-3.85%	11.7%	10.3%	4.45%
Cc1cc(C)c(NC(=O)C(Br)C(Br)c2ccccc2)c(C)c1 (stereo unspecified)	11.6%	-5.6%	5.1%	23.8%	2.15%	21.4%
COc1ccc2c3c([nH]c2c1)CCN(CCCC(=O)c1ccc(F)cc1)C3	-8.15%	-4%	42.6%	31.1%	45.2%	1.8%
Cc1ccc(S(=O)(=O)C(C#N)(Cc2c[nH]c3ccccc23)Cc2c[nH]c3ccccc23)cc1	4.85%	9.25%	-5.25%	-16.2%	11.8%	6.5%
